Screen size: about 48,000 compounds; about 13,000 (27%) showed an effect of 50% or more. The list shows a part of the results.
Tested on: Wolbachia pipientis
Assay: Anti-Wolbachia Cell-Based Screen
Format: functional
Set-up: scale not given: in the data most compounds retested in dose-response had high values
Settings: 5 µM

Row | Compound | Percent Effect
1 | CC(C)c1nccn1C(C)C(=O)N1CCN(S(C)(=O)=O)CC1 (configuration not stated) | 15.78%
2 | CN(C)CCNc1ccc(-c2nc(-c3ccccc3F)no2)cn1 | -20.15%
3 | N#Cc1cccc(CNCCNC(=O)Cc2cccc(F)c2)c1 | 98.51%
4 | CCNc1ccc(-c2ccnc3c2ccn3C)nn1 | -1.559%
5 | CN1CCN(C2CCN(Cc3ccc(Cl)cc3)CC2)C1=O | -21.74%
6 | O=C(NCCCN1CCCC1)c1n[nH]c(=O)c2ccccc12 | 0.5839%
7 | O=C1COC2(COCCN(c3cnccn3)C2)CN1c1cccc(F)c1 (configuration not stated) | -3.492%
8 | Cc1csc(N2CCCN(C(=O)C(C)n3ccnc3)CC2)n1 (configuration not stated) | -4.315%
9 | COc1ccc(CNc2nnc(CC(C)(C)C)o2)cc1C#N | -29.2%
10 | CCc1cccc(NC(=O)CCC(=O)N(C)Cc2nc(C)c[nH]2)c1 | -13.69%
11 | NC(=O)c1ccc(C(=O)N(Cc2ccc(O)cc2)CC2CC2)cc1 | -2.707%
12 | CCN(Cc1nccs1)Cc1cc(Cl)ccc1OC | -0.3926%
13 | Cc1cccc(CN(C(=O)CS(C)(=O)=O)C(C)C)c1 | -6.499%
14 | O=C(NCCN1CCOCC1)c1cc(-c2ccc(Cl)s2)[nH]n1 | 11.57%
15 | CC(=O)Nc1cccc(C(C)NCC2CCS(=O)(=O)CC2)c1 (configuration not stated) | 10.2%
16 | COc1ccc2c(O)c(NC(=O)NCC3CC3)cnc2c1 | -18.39%
17 | COc1cccc(CNCCc2cccc(C(N)=O)c2)c1 | -2.153%
18 | O=C(CN1CCN(c2ccc3nncn3n2)CC1)NC1CCCC1 | 0.9347%
19 | Cc1nc2ccccc2nc1CN1CCCC1Cn1cncn1 (configuration not stated) | -6.198%
20 | Cc1ccc(-c2ncc(C(=O)NCCNc3ncccn3)s2)c(C)c1 | -5.367%
21 | CC(C)SCC(=O)N1CCc2c(nc(N(C)C)nc2N(C)C)C1 | -6.369%
22 | CC(=O)N1CCc2c(nc(-c3ccncc3)nc2N(C)CC(O)CO)C1 (configuration not stated) | 4.037%

Row | Compound | Percent Effect
23 | CC(O)CN1CCC(CN(C)Cc2ccc(C#N)cc2)CC1 (configuration not stated) | -6.641%
24 | Cc1nc(NC2CCCC2)cc(C2CCN2C(=O)c2cccnc2)n1 (configuration not stated) | -5.726%
25 | O=C(O)C(F)(F)F.O=C(O)C(F)(F)F.O=C(O)c1c(-c2ccncc2)ncc2c1CCN(CC1CCOC1)C2 (configuration not stated) | 92.6%
26 | CN(c1ncc(C(=O)Nc2ccccc2)c(N)n1)C1CCCCC1 | -11.44%
27 | O=C(O)[C@H]1C[C@H](C(=O)NC2CC2)CN(Cc2ccc(-c3cc[nH]n3)s2)C1 | -5.985%
28 | CN(C(=O)CN1CCC(c2cc3ccccc3[nH]2)CC1)C1CC1 | -16.32%
29 | CC(C)(C)c1ncc(C(=O)NCCNS(C)(=O)=O)s1 | 118.2%
30 | COc1ccccc1OC1CN(C(=O)c2c(C)nc3ccc(C)cn23)C1 | -16.35%
31 | Cc1oncc1C(=O)N1C[C@H]2CCCC(N(C)Cc3cccs3)[C@H]2C1.O=C(O)C(F)(F)F (some centres not stated) | 13.96%
32 | O=C(c1cc[nH]n1)N1CC[C@@H]2CN(Cc3cccnc3)S(=O)(=O)[C@@H]2CC1 | -2.568%
33 | CC(=O)NC(C)C1=CCCN(Cc2ccc(C(=O)O)cc2)C1 (configuration not stated) | -17.16%
34 | Cc1n[nH]c(C2CN(C(=O)c3scnc3C)CCO2)n1 (configuration not stated) | -53.57%
35 | CN1CCN(C(=O)c2cnsn2)c2ccc(F)cc21 | 79.94%
36 | c1cnnc(NCC2CN(CCn3cccn3)CCO2)c1 (configuration not stated) | -18.13%
37 | Cn1ccc(CN2CCC(CO)CC2)cc1=O | -2.803%
38 | O=C([C@H]1CCCO1)N1CC[C@H](O)[C@@H]1Cc1cccnc1 | 104.4%
39 | O=C(Nc1nncs1)N1CCC(CCO)CC1 | -8.889%
40 | NC(=O)CN1CCN(CC2CC2)c2ccccc21 | -6.284%
41 | CCOc1ccc(C(=O)NCc2ccnc(N3CCN(C)CC3)c2)cn1 | 4.898%
42 | O=C(c1csc(-c2ccco2)n1)N(CC1CCOC1)C1CC1 (configuration not stated) | -4.102%
43 | O=C(c1ccon1)N1CCc2ncnc(NCc3cccnc3)c2CC1 | -8.818%
44 | CN(C)CC1(O)CCCN(C(=O)Cc2ccc(Cl)c(Cl)c2)C1 (configuration not stated) | 6.381%

Row | Compound | Percent Effect
45 | O=C(c1ncn2c1CNS(=O)(=O)c1ccccc1-2)N1CC=CC1 | -15.18%
46 | N#Cc1cccc(C(=O)N2CC(c3nc(-c4ccc[nH]c4=O)no3)C2)c1 | 9.318%
47 | COc1c(CNCC(O)COc2ccc3c(c2)OCO3)c(C)nn1C (configuration not stated) | 70.56%
48 | CS(=O)(=O)c1cccc(S(=O)(=O)NC(=O)CC2CCCC2)c1 | -23.12%
49 | CCC(CO)N(Cc1ccco1)C(=O)c1sccc1NC(C)=O (configuration not stated) | 21.44%
50 | CC(C)NC[C@H]1COCc2nc3cccnc3n21 | -0.2965%
51 | Cc1cc(CS(=O)(=O)N(C)C(C)c2ccc(F)cc2)on1 (configuration not stated) | -9.775%
52 | CCCc1cc(C(=O)NCCC2=CCCCC2)[nH]n1 | -0.1472%
53 | CN(C)S(=O)(=O)N1CCC2(CCCN(Cc3ccc(F)cc3)C2=O)C1 (configuration not stated) | -3.561%
54 | CCn1cnnc1C1CCN(C(=O)Cc2ccc(OC)c(F)c2)CC1 | -0.6685%
55 | COCCNc1ncc(-c2onc(C)c2C)c(-c2ccco2)n1 | 94.53%
56 | COc1ncccc1CNC(=O)NCCNC(=O)c1ccco1 | 0.6647%
57 | COC(=O)CCNC(=O)c1nnn(-c2ccc(F)cc2)c1C1CC1 | 1.406%
58 | Cc1cnc(C(=O)N2C[C@@H]3[C@@H](C2)OCC(=O)N3CC2CCCC2)cn1 | 9.694%
59 | Cc1nc2c(c(C)c1CC(=O)NCc1ccc(F)cc1)c(=O)[nH]n2C | 91.6%
60 | COCC1CC2(CCN(Cc3ccccn3)CC2)CN1c1ncccn1.O=C(O)C(F)(F)F.O=C(O)C(F)(F)F.O=C(O)C(F)(F)F (configuration not stated) | 0.4015%
61 | c1cncc(OCCCNC2COc3ccccc3C2)c1 (configuration not stated) | 107.3%
62 | NC(=O)C1CCN(C(=O)NCc2ccccc2Cn2ccnc2)CC1 | -2.267%
63 | Cc1ccnn1CCN1CCCC2(CCC(=O)N(C3CCCC3)C2)C1 (configuration not stated) | 107.9%
64 | Cc1nc(CNCc2ccc(OC34CCCN(CC3)C4)cc2)n[nH]1 (configuration not stated) | 103.3%
65 | COc1ncccc1CN1CCn2c(C(=O)N3CCCC3)cnc2C1.O=C(O)C(F)(F)F.O=C(O)C(F)(F)F | -2.628%
66 | CN(C)C(CNC(=O)NCc1cc[nH]n1)c1ccco1 (configuration not stated) | -4.793%

Row | Compound | Percent Effect
67 | COc1ccc2c(ccn2CCC(=O)Nc2n[nH]c(CC(C)C)n2)c1 | 106.4%
68 | Cc1cccc(CN2CC3(CCN(Cc4ccoc4)CC3)OCC2=O)n1.O=C(O)C(F)(F)F.O=C(O)C(F)(F)F | 122.8%
69 | CCc1nccn1C1CCCN(C(=O)c2ccc(OC)c(OC)c2)C1 (configuration not stated) | 97.86%
70 | CSCc1cc(F)ccc1CNCc1ncc[nH]1 | 108.7%
71 | N#Cc1ncn(CCS(=O)(=O)c2ccc(Br)cc2)n1 | 14.03%
72 | CCn1cc(-c2nn3c(C(F)(F)F)nnc3s2)cn1 | 71.37%
73 | CC(C)N1CCC(C(=O)N(C)CC(=O)c2ccc(O)cc2)CC1 | -30.04%
74 | O=C1C[C@H]2CC[C@@H](CN1)N2C(=O)CCc1ccccc1 | 110.6%
75 | O=C(Cn1c(=O)n(Cc2ccco2)c2ncccc21)NC1CCCC1 | 120%
76 | CCCn1ncc(C(=O)N2CCC(N3CCCCC3)CC2)c1C | -9.333%
77 | CS(=O)(=O)NCC(=O)NC1(c2ccc(Cl)c(Cl)c2)CC1 | -6.64%
78 | Cc1nn(C)c(C)c1OCC(=O)N1CCCCC1 | -9.266%
79 | COc1ccccc1C(=O)N1CCCC1c1ncc2c(n1)CCNC2.Cl (configuration not stated) | 126.5%
80 | COc1ccc2c(ccn2CC(=O)Nc2n[nH]c(C(C)C)n2)c1 | 99.9%
81 | CN(C)C(=O)CN1CCCN(CC2CCOc3ccccc3C2)CC1 (configuration not stated) | -6.111%
82 | Cc1nc(Cn2cc(I)cc(C)c2=O)oc1C | 3.254%
83 | CCCSc1ncc(CN2CCN(C)C(=O)C2C)cn1 (configuration not stated) | 3.746%
84 | Cc1ccccc1-c1cc(NC(=O)Cn2ccccc2=O)n(C)n1 | -15.16%
85 | O=C(NCCn1nc2ccccn2c1=O)c1cccc2[nH]ncc12 | -8.467%
86 | O=C(N1CCOCC1)N1CCN(c2ccc(Cl)nn2)C(=O)C1 | 98.36%
87 | O=C1CC2(CCN(Cc3ccc4cccc(O)c4n3)CC2)CN1 | -6.934%
88 | O=C1CCC2(CCN(S(=O)(=O)c3ccccc3)CC2)N1CC1CC1 | -5.701%

Row | Compound | Percent Effect
89 | CCc1nnsc1C(=O)NCCC1CN(C(C)C)CCO1 (configuration not stated) | 2.098%
90 | CS(=O)(=O)CCN1CCN(c2ccc(Cl)cn2)CC1 | -5.169%
91 | Cc1cnn(CC2CN(Cc3csc(C4CCCC4)n3)CCO2)c1 (configuration not stated) | 109.2%
92 | O=c1[nH]nc(C2CC2)n1-c1cccc(Cl)c1 | 12.75%
93 | CCC1CCC(N(Cc2cc(=O)n(C)c(=O)n2C)C2CC2)CC1 (configuration not stated) | -6.586%
94 | O=C(C1CCC1)N1CCC(=O)N(C2CC2)Cc2cc(F)ccc21 | 89.78%
95 | Cc1cc(C(=O)N[C@H]2CC[C@@]3(CCC(=O)N3)CC2)no1 | -22.87%
96 | CC(C)c1ccc(N2CCc3onc(-c4ccc(F)c(F)c4)c3C2)nn1 | 26%
97 | CCOc1ccc(CC(=O)N2CCCC2c2cc(C)on2)cc1 (configuration not stated) | 5.942%
98 | CCOCCN1CCn2c(C)nnc2C1 | 4.517%
99 | Cc1cn[nH]c1C1COCCN1C(=O)c1ccc2[nH]nnc2c1 (configuration not stated) | 120.8%
100 | N#Cc1cn[nH]c1NCc1cc(Cl)cc(Cl)c1O | 77.61%
101 | CCOc1ccnc(N2CCN(C(=O)c3ccn(C)c(=O)c3)CC2)n1 | 88.48%
102 | COC(=O)c1ccc(CNC(C)(C)c2ccccc2OC)o1 | 5.551%
103 | CC(NCc1c(C(C)C)nn(C)c1N(C)C)C(=O)NC1CCCC1.Cl (configuration not stated) | -15.88%
104 | Cl.Cl.Cn1cnc2c(N3CCOCC3)nc(C3CCNCC3)cc21 | -9.589%
105 | Cc1cc(Cl)ccc1-n1ncc(C(=O)NCC2COC(C)(C)O2)c1N (configuration not stated) | 154.2%
106 | c1cncc(-c2ccnn2CN2CCC3(CC2)OCCO3)c1 | -11.32%
107 | CC(C)n1ccnc1C1CCN(C(=O)c2ccccc2)CC1 | 1.199%

Reference: ChEMBL document CHEMBL3988442, “University of Dundee, Small-Polar-MMV Screening Library” (2021)
